Measurements taken from PubChem BioAssay AID1159580 (chemical genetic matrix, 2015).
Hit rate of the full screen: of about 5,500 compounds, about 2,000 (36%) were called active. Another 18% or so got no clear call; they are omitted. Cut-off read from the data, not from the text of the source: active = normalized growth mostly below about 0.91 (no sharp cut-off); inconclusive = no clear call, values can overlap the other calls; inactive = mostly above about 0.92. The list shows a part of the results.

Experiment: chemical genetic growth profiling, strain panel (AID 1159580);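 note: tested at 20 µM; growth read once vehicle control cultures reached saturation at 30 °C; 1 = growth at the plate median or of vehicle wells; lower values mean less growth of the strain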
Conditions: growth OD
[1] = S. cerevisiae deletion strains, locus YHR030C, strain SLT2, active compounds read low
[2] = S. cerevisiae deletion strains, locus YJL095W, strain BCK1, active compounds read low

Measured: normalized growth

COc1ccc(-c2coc3c(OC)c(O)ccc3c2=O)cc1
inactive: S. cerevisiae deletion strains, locus YBR021W, strain FUR4, active compounds read low 0.951 | S. cerevisiae deletion strains, locus YBR229C, strain ROT2, active compounds read low 0.92 | S. cerevisiae deletion strains, locus YCL029C, strain bik1, active compounds read low 0.97 | S. cerevisiae deletion strains, locus YDL035C, strain GPR1, active compounds read low 0.935 | S. cerevisiae deletion strains, locus YDL074C, strain BRE1, active compounds read low 0.9 | S. cerevisiae deletion strains, locus YDL101C, strain DUN1, active compounds read low 0.928 | S. cerevisiae deletion strains, locus YDL185W, strain tfp1, active compounds read low 0.949 | S. cerevisiae deletion strains, locus YDL192W, strain arf1, active compounds read low 0.931 | S. cerevisiae deletion strains, locus YDR101C, strain arx1, active compounds read low 0.944 | S. cerevisiae deletion strains, locus YDR318W, strain mcm21, active compounds read low 0.951 | S. cerevisiae deletion strains, locus YDR388W, active compounds read low 0.965 | S. cerevisiae deletion strains, locus YDR502C, strain sam2, active compounds read low 0.953 | S. cerevisiae deletion strains, locus YEL061C, strain CIN8, active compounds read low 0.958 | S. cerevisiae deletion strains, locus YER110C, active compounds read low 0.953 | S. cerevisiae deletion strains, locus YER155C, strain BEM2, active compounds read low 0.997 | S. cerevisiae deletion strains, locus YER167W, strain BCK2, active compounds read low 0.956 | S. cerevisiae deletion strains, locus YGL078C, strain dbp3, active compounds read low 0.961 | S. cerevisiae deletion strains, locus YGL248W, strain PDE1, active compounds read low 0.927 | S. cerevisiae deletion strains, locus YGR135W, strain pre9, active compounds read low 0.931 | S. cerevisiae deletion strains, locus YGR252W, strain gcn5, active compounds read low 0.826 | [1] 0.976 | S. cerevisiae deletion strains, locus YHR079C, strain IRE1 (second series), active compounds read low 0.946 | S. cerevisiae deletion strains, locus YHR094C, strain hxt1, active compounds read low 0.952 | S. cerevisiae deletion strains, locus YHR129C, strain ARP1, active compounds read low 0.96 | S. cerevisiae deletion strains, locus YHR200W, strain rpn10, active compounds read low 0.936 | S. cerevisiae deletion strains, locus YIL066C, strain RNR3, active compounds read low 0.882 | S. cerevisiae deletion strains, locus YIL073C, strain SPO22, active compounds read low 0.884 | S. cerevisiae deletion strains, locus YIL125W, strain kgd1, active compounds read low 0.967 | S. cerevisiae deletion strains, locus YIR030C, strain dcg1, active compounds read low 0.962 | [2] 0.813 | S. cerevisiae deletion strains, locus YJL134W, strain LCB3, active compounds read low 0.968 | S. cerevisiae deletion strains, locus YJL168C, strain set2, active compounds read low 0.963 | S. cerevisiae deletion strains, locus YJL187C, strain SWE1 (second series), active compounds read low 0.916 | S. cerevisiae deletion strains, locus YJR043C, strain POL32, active compounds read low 0.914 | S. cerevisiae deletion strains, locus YKL009W, strain mrt4, active compounds read low 0.928 | S. cerevisiae deletion strains, locus YKL068W, active compounds read low 0.946 | S. cerevisiae deletion strains, locus YKL085W, strain MDH1 (second series), active compounds read low 0.944 | S. cerevisiae deletion strains, locus YKL085W, strain MDH1, active compounds read low 0.944 | S. cerevisiae deletion strains, locus YKL190W, strain CNB1, active compounds read low 0.958 | S. cerevisiae deletion strains, locus YLR039C, strain RIC1, active compounds read low 0.861 | S. cerevisiae deletion strains, locus YLR058C, strain SHM2, active compounds read low 0.931 | S. cerevisiae deletion strains, locus YLR102C, strain apc9, active compounds read low 0.965 | S. cerevisiae deletion strains, locus YLR262C, strain YPT6, active compounds read low 0.86 | S. cerevisiae deletion strains, locus YLR268W, strain sec22, active compounds read low 0.942 | S. cerevisiae deletion strains, locus YLR330W, strain CHS5, active compounds read low 0.953 | S. cerevisiae deletion strains, locus YLR342W, strain FKS1 (second series), active compounds read low 0.86 | S. cerevisiae deletion strains, locus YLR371W, strain rom2, active compounds read low 0.969 | S. cerevisiae deletion strains, locus YML016C, strain PPZ1, active compounds read low 0.963 | S. cerevisiae deletion strains, locus YML032C, strain rad52, active compounds read low 0.958 | S. cerevisiae deletion strains, locus YML124C, strain tub3, active compounds read low 0.952 | S. cerevisiae deletion strains, locus YMR078C, strain ctf18, active compounds read low 0.95 | S. cerevisiae deletion strains, locus YMR223W, strain ubp8, active compounds read low 0.943 | S. cerevisiae deletion strains, locus YMR307W, strain GAS1, active compounds read low 0.769 | S. cerevisiae deletion strains, locus YNL067W, strain RPL9B, active compounds read low 0.918 | S. cerevisiae deletion strains, locus YNL233W, strain BNI4, active compounds read low 0.892 | S. cerevisiae deletion strains, locus YNL250W, strain rad50, active compounds read low 0.968 | S. cerevisiae deletion strains, locus YNL271C, strain bni1, active compounds read low 0.945 | S. cerevisiae deletion strains, locus YNL298W, strain CLA4, active compounds read low 0.94 | S. cerevisiae deletion strains, locus YNR052C, strain pop2, active compounds read low 0.964 | S. cerevisiae deletion strains, locus YOL006C, strain TOP1, active compounds read low 0.742 | S. cerevisiae deletion strains, locus YOL012C, strain htz1 0.945 | S. cerevisiae deletion strains, locus YOL147C, strain pex11, active compounds read low 0.966 | S. cerevisiae deletion strains, locus YOR061W, strain CKA2, active compounds read low 0.933 | S. cerevisiae deletion strains, locus YOR069W, strain VPS5, active compounds read low 0.969 | S. cerevisiae deletion strains, locus YOR136W, strain idh2, active compounds read low 0.98 | S. cerevisiae deletion strains, locus YOR144C, strain elg1, active compounds read low 0.966 | S. cerevisiae deletion strains, locus YOR184W, strain ser1, active compounds read low 0.876 | S. cerevisiae deletion strains, locus YOR316C, strain cot1, active compounds read low 0.961 | S. cerevisiae deletion strains, locus YPL055C, strain LGE1, active compounds read low 0.86 | S. cerevisiae deletion strains, locus YPR119W, strain clb2, active compounds read low 0.977 | S. cerevisiae deletion strains, locus YPR141C, strain kar3, active compounds read low 0.955 | S. cerevisiae deletion strains, locus YPR163C, strain tif3, active compounds read low 0.931 | S. cerevisiae deletion strains, locus YPR167C, strain met16, active compounds read low 0.954 | S. cerevisiae deletion strains, strain wtn01, active compounds read low 0.962 | S. cerevisiae strains, strain wild type, active compounds read low 0.95
active: S. cerevisiae deletion strains, locus YDL134C, strain PPH21, active compounds read low 0.888 | S. cerevisiae deletion strains, locus YDR162C, strain NBP2, active compounds read low 0.792 | S. cerevisiae deletion strains, locus YGL086W, strain mad1, active compounds read low 0.929 | S. cerevisiae deletion strains, locus YKR001C, strain vps1, active compounds read low 0.896 | S. cerevisiae deletion strains, locus YLR418C, strain cdc73, active compounds read low 0.808 | S. cerevisiae deletion strains, locus YNL307C, strain MCK1, active compounds read low 0.896

COc1ccc(-c2coc3c(O)c(O)c(OC)cc3c2=O)cc1
inactive: [1] 0.96 | S. cerevisiae deletion strains, locus YHR079C, strain IRE1, active compounds read low 0.969 | [2] 0.955 | S. cerevisiae deletion strains, locus YJR066W, strain TOR1, active compounds read low 0.912 | S. cerevisiae deletion strains, locus YLR113W, strain HOG1, active compounds read low 0.955 | S. cerevisiae deletion strains, locus YNL183C, strain NPR1, active compounds read low 0.888 | S. cerevisiae deletion strains, locus YOR231W, strain MKK1, active compounds read low 0.971 | S. cerevisiae deletion strains, locus YPL256C, strain CLN2, active compounds read low 0.953
